SMILES strings stand for the structures. Results with a measured potency or affinity are listed apart.

In one experiment the test system is Klebsiella pneumoniae. As to conditions: Concentration 32 ug.mL-1; ASSAY_TEST Inhibition of Bacterial Growth; detection method Absorption (OD600); MEDIA CAMHB; plate type 384well; NBS; CORNING #3640; time 18 hr.
The next experiment deals with Candida albicans. As to conditions: 32 ug/mL.
The test system of the next experiment is Cryptococcus neoformans. As to conditions: Concentration 32 ug.mL-1; ASSAY_TEST Inhibition of Fungal Growth; detection method Resazurin; Absorption (OD600-OD570); plate type 384well; NBS; CORNING #3640. (In general: Alamar Blue is a resazurin reagent that responds to reducing activity.)

On to `CN(C)C(=N)NC(=N)N.Cl` [METFORMIN HYDROCHLORIDE], for which the figures for the Inhibition in the experiment with Klebsiella pneumoniae, with Candida albicans and with Cryptococcus neoformans were 14.76%, 99% and 90.72%, respectively.
Taken in the same sequence, the figures for `C=C[C@H]1[C@H](O[C@@H]2O[C@H](CO)[C@@H](O)[C@H](O)[C@H]2O)OC=C2C(=O)OCC[C@]21O` [SWERTIAMARIN] were 13.48%, 14.2% and 102.17%.

These data come from ChEMBL document CHEMBL4513158, “CO-ADD screening of RKDF (India) compounds”.
